Source: PubChem BioAssay AID1159580 (chemical genetic matrix, 2015)
Values joined by “and” are separate entries in the source; they are usually repeats but may differ in a detail not shown here. Equal entries are not always repeated. The campaign covered roughly 5,500 compounds. About 2,000 (36%) were called active. About 18% were inconclusive and are not listed. Cut-off read from the data, not from the text of the source: active = normalized growth mostly below about 0.91 (no sharp cut-off); inconclusive = no clear call, values can overlap the other calls; inactive = mostly above about 0.92. This is one part of the list.

Assay: chemical genetic growth profiling, strain panel (AID 1159580);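 note: tested at 20 µM; growth read once vehicle control cultures reached saturation at 30 °C; 1 = growth at the plate median or of vehicle wells; lower values mean less growth of the strain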
Conditions: S. cerevisiae deletion strains, growth OD

Measured: normalized growth

CN1CCN(C2=Nc3ccccc3Oc3ccc(Cl)cc32)CC1
inactive: locus YAL013W, strain DEP1, hits give low values 0.995 and 0.98 | locus YAL021C, strain ccr4, hits give low values 0.981 | locus YAL026C, strain drs2, hits give low values 0.984 | locus YAL030W, strain snc1, hits give low values 1 | locus YAL040C, strain CLN3, hits give low values 0.979 | locus YBL061C, strain skt5, hits give low values 0.982 | locus YBR009C, strain hhf1, hits give low values 1.01 | locus YBR021W, strain FUR4, hits give low values 1.01 | locus YBR023C, strain chs3, hits give low values 1 | locus YBR171W, strain sec66, hits give low values 0.964 | locus YBR229C, strain ROT2, hits give low values 0.953 | locus YBR231C, strain swc5, hits give low values 0.988 | locus YBR279W, strain paf1, hits give low values 0.987 | locus YCL011C, strain gbp2, hits give low values 0.978 | locus YCL016C, strain dcc1, hits give low values 1 | locus YCL029C, strain bik1, hits give low values 0.994 | locus YCL061C, strain MRC1 (second series), hits give low values 0.992 | locus YCL061C, strain MRC1, hits give low values 0.989 | locus YCL069W, strain vba3, hits give low values 0.999 | locus YCR088W, strain abp1, hits give low values 0.993 | locus YDL005C, strain med2, hits give low values 0.972 | locus YDL035C, strain GPR1, hits give low values 0.988 | locus YDL040C, strain nat1, hits give low values 0.97 | locus YDL074C, strain BRE1, hits give low values 0.997 | locus YDL101C, strain DUN1, hits give low values 0.989 | locus YDL134C, strain PPH21, hits give low values 0.979 | locus YDL185W, strain tfp1, hits give low values 0.992 | locus YDL192W, strain arf1, hits give low values 0.991 | locus YDR001C, strain nth1, hits give low values 0.967 | locus YDR069C, strain doa4, hits give low values 0.969 | locus YDR101C, strain arx1, hits give low values 0.994 | locus YDR137W, strain rgp1, hits give low values 1.01 | locus YDR150W, strain NUM1, hits give low values 0.991 and 1.02 | locus YDR159W, strain sac3, hits give low values 0.972 | locus YDR162C, strain NBP2, hits give low values 1.01 | locus YDR195W, strain ref2 0.948 | locus YDR297W, strain sur2, hits give low values 0.99 | locus YDR318W, strain mcm21, hits give low values 0.977 | locus YDR334W, strain swr1, hits give low values 0.947 | locus YDR335W, strain msn5, hits give low values 0.982 | locus YDR363W, strain ESC2, hits give low values 0.928 | locus YDR388W, hits give low values 0.994 | locus YDR392W, strain spt3, hits give low values 1.05 | locus YDR502C, strain sam2, hits give low values 0.986 | locus YEL003W, strain gim4, hits give low values 0.976 | locus YEL037C, strain rad23, hits give low values 0.998 | locus YEL061C, strain CIN8 (second series), hits give low values 0.97 | locus YEL061C, strain CIN8, hits give low values 0.997 | locus YER002W, strain NOP16, hits give low values 0.974 | locus YER015W, strain faa2, hits give low values 0.996 | locus YER016W, strain bim1, hits give low values 1 | locus YER110C, hits give low values 0.985 | locus YER111C, strain swi4, hits give low values 0.998 | locus YER155C, strain BEM2 (second series), hits give low values 0.985 | locus YER155C, strain BEM2, hits give low values 0.996 | locus YER167W, strain BCK2, hits give low values 0.988 | locus YFR010W, strain ubp6, hits give low values 1.01 | locus YGL078C, strain dbp3, hits give low values 1 | locus YGL086W, strain mad1, hits give low values 0.974 | locus YGL167C, strain pmr1, hits give low values 0.984 | locus YGL173C, strain kem1, hits give low values 1.01 | locus YGL227W, strain vid30, hits give low values 0.956 | locus YGL240W, strain doc1, hits give low values 1.02 | locus YGL248W, strain PDE1, hits give low values 0.963 | locus YGL253W, strain hxk2, hits give low values 0.982 | locus YGR078C, strain PAC10, hits give low values 1.02 and 0.994 | locus YGR135W, strain pre9, hits give low values 0.981 | locus YGR229C, strain SMI1, hits give low values 0.983 | locus YGR252W, strain gcn5, hits give low values 0.956 | locus YHR013C, strain ard1, hits give low values 0.974 | locus YHR027C, strain rpn1, hits give low values 0.966 | locus YHR030C, strain SLT2, hits give low values 0.987 and 1.04 | locus YHR079C, strain IRE1 (second series), hits give low values 0.99 | locus YHR079C, strain IRE1, hits give low values 1.06 | locus YHR094C, strain hxt1, hits give low values 0.991 | locus YHR129C, strain ARP1, hits give low values 0.991 | locus YHR142W, strain chs7, hits give low values 0.956 | locus YHR200W, strain rpn10, hits give low values 0.987 | locus YIL066C, strain RNR3, hits give low values 0.971 | locus YIL073C, strain SPO22, hits give low values 0.989 | locus YIL125W, strain kgd1, hits give low values 0.992 | locus YIR030C, strain dcg1, hits give low values 0.991 | locus YJL092W, strain hpr5, hits give low values 0.978 | locus YJL095W, strain BCK1 (second series), hits give low values 0.964 | locus YJL095W, strain BCK1, hits give low values 0.981 and 1.03 | locus YJL115W, strain asf1, hits give low values 0.926 | locus YJL129C, strain trk1, hits give low values 0.971 | locus YJL134W, strain LCB3, hits give low values 0.992 | locus YJL154C, strain vps35, hits give low values 0.97 | locus YJL164C, strain tpk1, hits give low values 0.998 | locus YJL166W, strain qcr8, hits give low values 0.975 | locus YJL168C, strain set2, hits give low values 0.991 | locus YJL187C, strain SWE1 (second series), hits give low values 0.983 | locus YJL187C, strain SWE1, hits give low values 0.99 | locus YJR043C, strain POL32, hits give low values 1.01 | locus YJR066W, strain TOR1, hits give low values 0.931
